From PubChem BioAssay (NCATS)
Records with an inconclusive call do not appear. Calls of active or inactive are those of the source. Calls come from the whole dose curve; as a rule, active = well fitted curve in the direction sought with a large enough effect; inconclusive = small, poorly fitted or top-dose-only effect, or another doubt; inactive = no such curve, though single readings can be large; an effect the other way counts as inactive or inconclusive.

Columns and labels:
[1] = tested on: CRL-7250; test: Cytotoxic Profiling of Annotated Libraries Using Quantitative High-Throughput Screening (AID 1296008); conditions: Five cell lines viability, CellTiter-Glo ATP luminescence, 48-72 h; max response: active compounds read low; note: nearly all actives have a fitted effect of over 60% in size; for max response: % is set by controls: 0 for no effect and ±100 for the full control effect
In short: (§1)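 Compounds were pin-transferred onto cells and incubated 48 or 72 hr at 37 degree Celsius, 95% humidity. CellTiter-Glo was added, plates sat 10 min at room temperature, then ATP-coupled luminescence was imaged as the viability read-out.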

[2] = tested on: HEK293; test: as above; conditions: Five cell lines viability, CellTiter-Glo ATP luminescence, 48-72 h; max response: active compounds read low
In short: as §1

[3] = tested on: HaCat; test: as above; conditions: Five cell lines viability, CellTiter-Glo ATP luminescence, 48-72 h; max response: active compounds read low
In short: as §1

[4] = tested on: KB-3-1; test: as above; conditions: Five cell lines viability, CellTiter-Glo ATP luminescence, 48-72 h; max response: active compounds read low
In short: as §1

[5] = tested on: NIH3T3; test: as above; conditions: Five cell lines viability, CellTiter-Glo ATP luminescence, 48-72 h; max response: active compounds read low
In short: as §1

[6] = tested on: HACAT; test: qHTS assay to identify novel small-molecules to repurpose for Merkel cell carcinoma treatment (AID 1296009); conditions: MCC and control cell lines, CellTiter-Glo viability, 72 h; at 44.8 µM (top of the series) unless noted; note: nearly all actives have a fitted effect of over 60% in size
In short: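 Cells exposed to NPC (8-point) and MIPE (11-point) compound dilutions for 72 hr at 37 degree celsius; viability read by CellTiter-Glo luminescence, normalized to no-cell and DMSO in-plate controls.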

[7] = tested on: C33A; test: Primary qHTS to identify gynecologic anti-cancer compounds using libraries of approved drugs and bioactive compounds (AID 1345084); conditions: Gynecologic cancer cell panel viability, ATPlite luminescence, 48 h; series mostly up to 57.5 µM; note: % is set by controls: 0 for no effect and ±100 for the full control effect; nearly all actives have a fitted effect of over 55% in size
In short: (§2)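 Cytotoxicity screen measuring ATP content by luciferase luminescence. Each compound is applied at five concentrations for 48 h at 37 C with 5% CO2.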

[8] = tested on: CAOV3; test: as above; conditions: Gynecologic cancer cell panel viability, ATPlite luminescence, 48 h; series mostly up to 57.5 µM
In short: as §2

[9] = tested on: CASKI; test: as above; conditions: Gynecologic cancer cell panel viability, ATPlite luminescence, 48 h; series mostly up to 57.5 µM
In short: as §2

[10] = tested on: Es-2; test: as above; conditions: Gynecologic cancer cell panel viability, ATPlite luminescence, 48 h; series mostly up to 57.5 µM
In short: as §2

[11] = tested on: HeLa; test: as above; conditions: Gynecologic cancer cell panel viability, ATPlite luminescence, 48 h; series mostly up to 57.5 µM
In short: as §2

[12] = tested on: Hek293T; test: as above; conditions: Gynecologic cancer cell panel viability, ATPlite luminescence, 48 h, control line for the selectivity index; series mostly up to 57.5 µM
In short: as §2

[13] = tested on: JEG-3; test: as above; conditions: Gynecologic cancer cell panel viability, ATPlite luminescence, 48 h; series mostly up to 57.5 µM
In short: as §2

OC[C@H]1O[C@@H](OCCc2ccccc2)[C@H](O)[C@@H](O)[C@@H]1O
inactive: max response [1] -3.7% | max response [2] 3.92% | outcome [3] | max response [4] 6.47% | max response [5] 4.48% | outcome [6] | Potency [7] | Potency [8] | outcome [9] | Potency [10] | Potency [11] | Potency [12] | Potency [13]

COC(=O)C1=COC(OC2OC(CO)C(O)C(O)C2O)C2C(COC(=O)/C=C/c3ccc(O)cc3)C(O)C(O)C12 (centres undefined)
inactive: outcome [1] | max response [2] 0.595% | outcome [3] | outcome [4] | max response [5] -5.08% | outcome [6] inactive [at 17.4 µM] | Potency [7] | Potency [8] | outcome [9] | Potency [10] | Potency [11] | Potency [12] | Potency [13]

CC(=O)c1ccc(O[C@@H]2O[C@H](CO[C@@H]3OC[C@@H](O)[C@H](O)[C@H]3O)[C@@H](O)[C@H](O)[C@H]2O)cc1
inactive: outcome [1] | max response [2] -1.26% | outcome [3] | max response [4] 4.67% | outcome [5] | outcome [6] inactive [at 17.4 µM] | Potency [7] | Potency [8] | outcome [9] | Potency [10] | Potency [11] | Potency [12] | Potency [13]

COC(=O)C(Cc1ccccc1)NC(=O)c1ccccc1 (centres undefined)
inactive: max response [1] -7.59% | max response [2] -8.19% | outcome [3] | max response [4] 6.61% | max response [5] -1.1% | outcome [6] | Potency [7] | Potency [8] | outcome [9] | Potency [10] | Potency [11] | Potency [12] | Potency [13]

C=C1C(OC(C)=O)C(=O)C2C(C)(C)C(O)CCC2(C)C1CC(OC(C)=O)/C(C)=C/COC(C)=O (centres undefined)
inactive: max response [1] -6.92% | max response [2] -10.7% | outcome [3] | max response [4] 5.46% | max response [5] -4.73% | outcome [6] inactive [at 17.4 µM] | Potency [7] | Potency [8] | outcome [9] | Potency [10] | Potency [11] | Potency [12] | Potency [13]

CC(=O)O[C@@H]1C[C@@H](C)[C@](O)(CCC2=CC(=O)OC2)[C@@]2(C)CCCC(C)(C)C12 (some centres undefined)
inactive: outcome [1] | max response [2] -5.82% | outcome [3] | max response [4] 9.64% | max response [5] 2.01% | outcome [6] | Potency [7] | Potency [8] | outcome [9] | Potency [10] | Potency [11] | Potency [12] | Potency [13]

C[C@@H]1O[C@@H](OC2C(O[C@H]3[C@H](O[C@H]4CC[C@@]5(C)C(CC[C@]6(C)C5CC=C5C7CC(C)(C)CC(O)[C@]7(C)CC[C@]56C)C4(C)C)O[C@H](C(=O)O)[C@@H](O)[C@@H]3O)OC(CO)C(O)C2O)[C@H](O)[C@H](O)[C@H]1O (some centres undefined)
inactive: max response [1] 4.13% | max response [2] -5.35% | outcome [3] | max response [4] 3.37% | max response [5] 1.38% | outcome [6] inactive [at 9.27 µM] | activity change, negative = cytotoxicity [7] 9.23% [at 11.6 µM] | activity change, negative = cytotoxicity [8] 0.0107% [at 11.6 µM] | activity change, negative = cytotoxicity [9] 13.1% [at 11.6 µM] | activity change, negative = cytotoxicity [10] 2.61% [at 11.6 µM] | activity change, negative = cytotoxicity [11] 3.53% [at 11.6 µM] | activity change, negative = cytotoxicity [12] 5.4% [at 11.6 µM] | activity change, negative = cytotoxicity [13] 7.17% [at 11.6 µM]

C=C1CCC2C(C)(C)CCC[C@]2(C)[C@H]1CC/C(C)=C/C(=O)O (some centres undefined)
inactive: outcome [1] | max response [2] -1.43% | outcome [3] | max response [4] -7.37% | max response [5] 2.18% | outcome [6] | Potency [7] | Potency [8] | outcome [9] | Potency [10] | Potency [11] | Potency [12] | Potency [13]

C[C@H]1[C@H](C)CC[C@]2(C(=O)OC3OC(CO)C(O)C(O)C3O)CC[C@]3(C(=O)O)C(=CCC4[C@@]5(C)CC[C@H](O[C@@H]6O[C@@H](C)[C@H](OC7OC(CO)C(O)C(O)C7O)[C@@H](O)[C@H]6O)C(C)(C)C5CC[C@]43C)[C@H]12 (some centres undefined)
inactive: max response [1] -1.78% | max response [2] 2.35% | outcome [3] | outcome [4] | max response [5] -8.63% | outcome [6] inactive [at 9.27 µM] | activity change, negative = cytotoxicity [7] -28.6% [at 11.6 µM] | activity change, negative = cytotoxicity [8] 3.53% [at 11.6 µM] | activity change, negative = cytotoxicity [9] 6.49% [at 11.6 µM] | activity change, negative = cytotoxicity [10] 4.54% [at 11.6 µM] | activity change, negative = cytotoxicity [11] -0.904% [at 11.6 µM] | activity change, negative = cytotoxicity [12] 6.98% [at 11.6 µM] | activity change, negative = cytotoxicity [13] 7.38% [at 11.6 µM]

O=C(OC[C@H]1O[C@H](O[C@]2(CO)O[C@H](CO)[C@@H](O)[C@@H]2O)[C@H](O)[C@@H](O)[C@@H]1O)c1ccc(O)cc1
inactive: max response [1] -3.61% | max response [2] 1.1% | outcome [3] | max response [4] 0.316% | max response [5] -10.5% | outcome [6] inactive [at 17.4 µM] | Potency [7] | Potency [8] | outcome [9] | Potency [10] | Potency [11] | Potency [12] | Potency [13]

CC(=O)O[C@H]1C[C@@H](O)C(C)(C)C2C[C@@H](OC(C)=O)[C@@]3(C)C4=CCC(C(CO)CC(O)C5OC5(C)C)[C@]4(C)CCC3[C@]21C (some centres undefined)
inactive: outcome [1] | max response [2] -1% | outcome [3] | outcome [4] | max response [5] -1.52% | outcome [6] inactive [at 17.4 µM] | Potency [7] | Potency [8] | outcome [9] | Potency [10] | Potency [11] | Potency [12] | Potency [13]

CC(=O)OC(C)(C)/C=C/C(=O)[C@](C)(O)C1[C@H](O)C[C@@]2(C)[C@@H]3CC=C4[C@@H](C[C@H](O[C@@H]5O[C@H](CO)[C@@H](O)[C@H](O)[C@H]5O)C(=O)C4(C)C)[C@]3(C)C(=O)C[C@]12C (some centres undefined)
inactive: outcome [1] | max response [2] -17.8% | outcome [3] | max response [4] 1.94% | outcome [5] | outcome [6] inactive [at 17.4 µM] | Potency [7] | Potency [8] | outcome [9] | Potency [10] | Potency [11] | Potency [12] | Potency [13]

CC(=O)OC/C(=C/C(=O)O)CC[C@@H]1C(CO)=CC[C@@H]2C(C)(C)CCC[C@@]12C
inactive: max response [1] 1.35% | max response [2] 1.68% | outcome [3] | outcome [4] | max response [5] -1.93% | outcome [6] | Potency [7] | Potency [8] | outcome [9] | Potency [10] | Potency [11] | Potency [12] | Potency [13]
